# Hits are enriched below; roughly 21% of the tested compounds scored in any of these assays.
# IL1B secr inh: inhibitors of inflammasome signaling (IL-1 beta secretion); 4.7% of 360,000 active; AID 743279; THP-1 LPS/ATP IL-1B secretion, AlphaLISA, 16 h; active compounds read low; activity change, % at 57.5 µM; in the data active means activity change below about -50%; inconclusive means mostly about -30% to -49%; further: on the % scale 0 is the no-effect control and ±100 the full control effect
#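 Secreted IL-1B measured by AlphaLISA bead assay after 16 h compound exposure of THP-1 cells; compounds (final up to 57.5 uM) added 1 h before LPS (250 ng/mL) and ATP (1.25 mM) stimulation; lower signal means less secretion.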
# DT40 TDP1 CPT: DT40-hTDP1 cell growth loss with CPT; chicken DT40 Tdp1-/-;hTDP1 cells + 20 nM CPT, ATP luminescence, 48 h; Potency, µM (highest dose often 46.2 µM), for the others: at the highest dose activity change, negative = growth inhibition, actives largely listed as inhibitors; 12% of 420,000 active; AID 686979; further: potency means the concentration at half of the fitted maximal effect; on the % scale 0 is the no-effect control and ±100 the full control effect; nearly all actives have a fitted effect of over 55% in size
#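 Chicken DT40 Tdp1-/- cells complemented with human TDP1, 400 cells/well, exposed to compounds plus 20 nM camptothecin for at least 48 h at 37 C; viability read as ATP content by CellTiter-Glo luminescence.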
# ClpP mod: qHTS Assay for Activators of ClpP. purified B. subtilis ClpP, FRET peptide cleavage, 20 min. Potency, µM (titrated, usually from 57.5 µM), without a hit: at the highest dose activity change, negative = active. 1.9% of 340,000 active. AID 651965, 2013; active means well fitted falling curve with a large enough effect; inconclusive means small, poorly fitted or top-dose-only effect; inactive means no such curve, though single readings can be large or run the other way; further: potency means the concentration at half of the fitted maximal effect; the source files actives as falling curves though it sought activators and does not explain the sign; nearly all actives have a fitted effect of over 65% in size
# Target sequence (P80244 whole entry, looked up): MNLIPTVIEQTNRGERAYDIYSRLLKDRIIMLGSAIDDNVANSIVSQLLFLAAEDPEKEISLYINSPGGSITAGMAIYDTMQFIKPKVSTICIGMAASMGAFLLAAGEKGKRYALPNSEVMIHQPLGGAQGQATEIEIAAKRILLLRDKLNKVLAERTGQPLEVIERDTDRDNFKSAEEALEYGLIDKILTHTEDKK
#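 ClpP 10 microg/mL final, pH 8 Tris/KCl buffer with BSA, glycerol, Tween-20; compound pinned in; FRET-FV substrate; RT 20 min; Ex320/Em430; ΔFRET vs ADEP 5.8 microM, DMSO, no enzyme.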
# TDP1 cell noCPT: qHTS for Inhibitors of human tyrosyl-DNA phosphodiesterase 1 (TDP1): qHTS in cells in absence of CPT. Potency, µM (top dose mostly 46.2 µM), inactives show top-dose activity change, negative = growth inhibition, hits mostly inhibitors. AID 686978, 2013. 15% of 420,000 active. DT40 Tdp1-/- hTDP1 cells, no CPT, ATP luminescence, 48 h; further: potency means the concentration at half of the fitted maximal effect; on the % scale 0 is the no-effect control and ±100 the full control effect; nearly all actives have a fitted effect of over 55% in size
#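 DT40 Tdp1-/-;hTDP1 cells, no CPT (DMSO vehicle only), 400 cells/well; compounds pin-transferred; ≥48 hr, 37 °C; CellTiter-Glo 30 min RT dark, luminescence read.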
# D3 antag: blocks the human D3 dopamine receptor. P35462. max response, negative = inhibition, %. D3R cells, DiscoveRx beta-arrestin luminescence, antagonist mode; active compounds read low. 2.5% of 360,000 active. AID 652054; in the data active means max response below about -50%; inconclusive means no clear call, values can overlap the other calls; further: on the % scale 0 is the no-effect control and ±100 the full control effect
# Target sequence (P35462 whole entry, looked up): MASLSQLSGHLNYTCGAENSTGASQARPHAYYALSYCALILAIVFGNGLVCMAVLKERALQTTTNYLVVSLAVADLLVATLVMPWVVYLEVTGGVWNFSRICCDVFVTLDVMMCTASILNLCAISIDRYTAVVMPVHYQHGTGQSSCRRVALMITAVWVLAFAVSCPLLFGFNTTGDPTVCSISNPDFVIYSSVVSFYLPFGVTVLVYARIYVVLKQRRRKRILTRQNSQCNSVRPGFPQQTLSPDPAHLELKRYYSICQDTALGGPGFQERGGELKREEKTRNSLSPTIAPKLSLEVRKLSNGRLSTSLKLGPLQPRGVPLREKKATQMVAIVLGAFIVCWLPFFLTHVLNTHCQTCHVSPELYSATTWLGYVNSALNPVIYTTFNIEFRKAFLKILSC
#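 Cells plated overnight at 1500 cells/well, then exposed to library compounds with dopamine controls for 90 minutes at 37 degrees C. DiscoveRx reagent added for 30–60 minutes at room temperature; luminescence read, quantitative HTS format.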
# DRD3 agonist: agonists of human D3 dopamine receptor | max activation, % | 0.58% of 410,000 active | P35462 | D3R DiscoveRx beta-arrestin cells, luminescence, 90 min; in the data active means max activation above about 30%; further: 0% is about no effect
#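 Agonist-mode cell screen: cells plated at 1500/well and incubated overnight at 37 °C, then exposed to library compounds for 90 min at 37 °C. Detection reagent was added for 30–60 min at room temperature, and luminescence was read.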
# * marks the source's active call; other numbers are inactive results; ? = inconclusive; . = not tested or not shown. Unless noted, the call rests on the fitted dose curve; in most records, active means well fitted inhibition curve with a large enough effect; inconclusive means small, poorly fitted or top-dose-only effect; inactive means flat fitted curve, though single readings scatter.
SMILES,IL1B secr inh,DT40 TDP1 CPT,ClpP mod,TDP1 cell noCPT,D3 antag,DRD3 agonist
CC(C)(C)c1ccc(OCC(=O)Nc2ccc(C(=O)Nc3ccccc3C(=O)O)cc2)cc1,18,-14%,1%,-8%,12,1
O=C(CCl)N1N=C(c2ccco2)CC1c1cccs1 (stereo not drawn),-105*,2.1µM*,-1%,1.8µM*,0,0
COCn1c(-c2ccc(OC)cc2)nc2ccccc21,-20,-11%,?,-27%,4,1
CC(C)(C)OC(=O)N1CCC[C@H]1c1nnc(SCc2ccc(Cl)cc2)o1,?,?,.,21µM*,0,0
CC(=O)c1ccc(S(=O)(=O)N2CCn3cccc3C2c2ccc(F)c(F)c2)cc1 (stereo not drawn),.,?,-2%,21µM*,.,5
O=C(/C=C\c1ccco1)Oc1cccc2cccnc12,-165*,0.58µM*,.,0.65µM*,?,-1
N#Cc1ccc(C(=O)N2CCC3CC2c2cc(-c4ccc(F)cc4)ccc23)cc1 (stereo not drawn),0,?,2%,?,-24,-21
Cc1ccc(NC(=O)c2sc3nc(CCl)[nH]c(=O)c3c2C)c(C)c1,-87*,15µM*,.,15µM*,-5,-2
Fc1ccc(-c2cc(-c3ccccc3)c3c(n2)-c2ccccc2OC3)cc1,.,?,4%,-25%,.,3
OCc1cn(-c2ccccc2)nc1-c1cc2ccccc2o1,-16,?,3%,-3%,25,1
O=C1N(Cc2ccccc2Cl)c2ccccc2C1(O)c1c[nH]c2ccccc12 (stereo not drawn),.,16µM*,0%,?,.,1
CCCn1cc(S(=O)(=O)c2ccc(CC)cc2)c(=O)c2cc(F)c(N3CCN(C)CC3)cc21,.,16µM*,-8%,26µM*,.,-12
CCCNC(=O)c1cnc2sc(N3CCCCC3)nn2c1=O,.,-18%,4%,-16%,.,3
NC(=S)NC(=O)/C=C/c1ccccc1,-96*,-10%,.,?,-7,-3
C[C@]12CCC(=O)CC1CCC1C2CC[C@@]2(C)C1CC[C@@]21CCO1 (stereo partly drawn),-12,?,1%,21µM*,-19,6
Cc1cc(C)n(CCc2nc(-c3ccc(C)o3)cs2)n1,17,?,-1%,16µM*,-3,3
COc1ccc(CSCC(=O)N/N=C/c2ccccc2O)cc1,115,2.9µM*,.,2.6µM*,17,-7
C(=C\c1ccnc2ccccc12)/c1ccccc1,.,?,?,13µM*,.,.
COc1ccccc1C(=O)NCCn1cc(SCC(=O)Nc2ccccc2F)c2ccccc21,.,?,-5%,?,.,5
COc1ccc(C(=O)Nc2ccc(-c3nc4ncccc4o3)cc2)cc1,.,-14%,4%,-2%,.,-1
Cc1ccc(C)c(NC(=O)C(=O)NCCc2csc3nc(-c4ccccc4C)nn23)c1,.,?,-9%,18µM*,.,3
COc1cccc(C(C)(O)c2nc(-c3cccc(C(C)C)c3)cs2)c1 (stereo not drawn),-83*,?,1%,23µM*,13,0
Cn1ncc2c(N3CCOCC3)ncnc21,-11,-25%,0%,-18%,-23,-20
CCN1C(=NCCN2CCOCC2)N[C@@H](c2ccccc2)C(C(=O)OC)=C1C,-4,-8%,-4%,-9%,0,-13
CC(C)OCCCNc1nc2c([nH]1)c(=O)n(C)c(=O)n2C,5,-16%,-4%,-12%,-6,1
SMILES,IL1B secr inh,DT40 TDP1 CPT,ClpP mod,TDP1 cell noCPT,D3 antag,DRD3 agonist
Cc1cc(C(=O)NC2CCCN(Cc3ccc(Cl)cc3)C2)n(C)n1 (stereo not drawn),7,?,-3%,?,-3,-9
Cc1c(C(=O)NCC2COc3ccccc3O2)oc2ccc(S(=O)(=O)N3CC(C)CC(C)C3)cc12 (stereo not drawn),-15,18µM*,-26%,13µM*,-20,-25
Cc1ccc2[nH]c3c(=O)n(CC(=O)N4CCN(c5ccccc5F)CC4)ncc3c2c1,.,-2%,-2%,9%,.,1
COc1cc(NC(=O)Cn2c(=O)n(-c3ccccc3)c(=O)c3c4c(sc32)CCCC4)cc(OC)c1,.,-6%,2%,-28%,.,6
COc1ccc2nc(N/C(N)=N/C(=S)Nc3ccccc3)nc(C)c2c1,-87*,26µM*,.,8.2µM*,-21,-9
COc1ccc(NC(=O)c2cnc(SC)nc2)cc1,9,15µM*,-2%,12µM*,33,-2
Cc1ccc(CNC(=O)CN2C(=O)C3(SCC(=O)N3c3ccc(F)c(F)c3)c3ccccc32)cc1 (stereo not drawn),.,-27%,1%,?,.,6
CC(C)(C)OC(=O)N1CCC[C@H]1c1nnc(SC/C=C/c2ccccc2)o1,-15,?,-1%,23µM*,43,-3
COc1ccc(NS(=O)(=O)c2csc(C(N)=O)c2)cc1,59,-12%,.,-30%,20,-5
CCOC(=O)C1CCN(C(=O)CSc2n[nH]c(-c3ccccc3)n2)CC1,.,-23%,1%,?,.,0
COc1ccc(N2C(=O)CC(N3CCC(O)(c4ccc(Br)cc4)CC3)C2=O)cc1 (stereo not drawn),29,18µM*,1%,?,10,3
CCC(C)(C)NC(=O)CCCSc1nc2ccccc2s1,-17,?,.,?,7,2
CCN(CC)CCOC(=O)C(c1ccccc1)C1CCCCC1 (stereo not drawn),-18,?,1%,?,-89*,-84
COc1cccc(-c2nc(CS(=O)(=O)CC(=O)NC3CCCc4ccccc43)c(C)o2)c1 (stereo not drawn),-10,23µM*,-13%,18µM*,29,-4
COc1ccc2oc(=O)cc(CN3CCN(Cc4ccc(OC)c(OC)c4OC)CC3)c2c1,-54*,?,-11%,?,-14,-11
CC(=O)N1c2ccc(S(=O)(=O)N3CCCC(C(=O)NC4CCCC(C)C4C)C3)cc2CC1C (stereo not drawn),-20,?,0%,?,12,4
Cc1cnccc1CN(C)Cc1nc(Cc2ccccc2Cl)no1,-9,18µM*,.,15µM*,15,20
COc1ccc(C(CNC(=O)Cc2c(F)cccc2Cl)N2CCCCC2)cc1 (stereo not drawn),-5,-8%,.,-9%,-111*,-15
CCS(=O)(=O)N1CCc2cc(C(=O)Nc3ccc(OC)c(Cl)c3)ccc21,.,?,-12%,18µM*,.,-11

# Screening results from PubChem BioAssay.
